PubChem BioAssay
Values without a mark were called inactive.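 How the source made its calls: active means RAM network inhibition above 8.4% in each of two replicates, 3 SD over the compound average; inconclusive means above 8.4% inhibition in only one replicate; inactive means 8.4% inhibition or less in each replicate.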

experiment: RAM signaling pathway blockade in yeast – S. cerevisiae, Pdr1DBD-CYC8 efflux-inhibited sensitized strain, primary screen (AID 1298);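 further: 0% = DMSO untreated cells without growth and 100% = 10 µM 1-NA-PP1 full growth; higher means more yeast growth rescued from 5-FOA killing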; details: S. cerevisiae cbk1-as DSE1-URA3 strain, 5-FOA growth OD615, 2 d; at 50 µM; hits give high values

Row | SMILES | RAM network inhibition [%]
1 | Cc1ccc(S(=O)(=O)NCC(=O)N2CCOCC2)cc1 | 0.68
2 | COc1ccc(Cl)cc1C(=O)Nc1cc(=O)n(C)c(=O)n1C | 2.2
3 | CCc1noc2c1/C(=N\O)CC(c1ccccc1)C2 (stereo not given) | -1.18
4 | CN(CC1CCCO1)S(=O)(=O)c1ccc(C(=O)Nc2nc(-c3ccccn3)cs2)cc1 (stereo not given) | 2.63
5 | Cc1csc(NC(=O)C2CCCN(S(=O)(=O)c3cccnc3)C2)n1 (stereo not given) | 4.94
6 | O=C(NCCn1ccc2ccccc21)c1ccc(S(=O)(=O)N2CCOCC2)cc1 | 6.66
7 | COCCOC(=O)C1=C(C)NC(=O)NC1c1c(F)cccc1Cl (stereo not given) | 0.88
8 | CN(CC(=O)NC1CCCc2ccccc21)S(=O)(=O)c1ccc2c(c1)c(=O)n(C)c(=O)n2C (stereo not given) | 1.42
9 | Cc1ccc2oc(=O)c3cnn(CC(=O)NC4CCCCC4C)c3c2c1 (stereo not given) | 0.7
10 | Cc1nc(-c2ccc(S(=O)(=O)N3CCCCCC3)cc2)cs1 | 1.28
11 | FC(F)(F)C12CC(c3ccccc3)=NCCN1CCN2 (stereo not given) | -0.53
12 | CCCCCN=C(C)c1c(O)c2ccccc2oc1=O | -1.55
13 | CC1=C(C(=O)Nc2ccccc2C)C(c2ccccc2)NC(=O)N1 (stereo not given) | 2.69
14 | C/C(=C1\SC(N2CCOCC2)=NC1=O)c1ccccc1 | 1.09
15 | N#CC1=C(N)Oc2n[nH]c(-c3ccccc3)c2C1c1cccc(OC(=O)N2CCOCC2)c1 (stereo not given) | 5.62
16 | Cn1c(Cn2c(=O)sc3ccccc32)nnc1SCC(=O)NC1CCCCC1 | 1.06
17 | CCN1C(=O)CS/C1=N\c1nccs1 | -1.23
18 | COc1ccc(CNC(=O)c2cc3c(C)nc4ccccc4c3o2)c(OC)c1 | 6.46
19 | CCCC(=O)NCCCc1nc2ccccc2n1C | 2.78
20 | CCCCn1c(CCC(=O)O)ccc1-c1cccs1 | -1.84

Row | SMILES | RAM network inhibition [%]
21 | CCOc1ccc(N(CC(=O)NCCSc2ccccn2)S(C)(=O)=O)cc1 | 3.38
22 | Cc1c(NS(=O)(=O)CC23CCC(CC2=O)C3(C)C)c(=O)n(-c2ccccc2)n1C (stereo not given) | 3.5
23 | CCc1nnc(NC(=O)C2Cc3ccccc3C(=O)O2)s1 (stereo not given) | 5.85
24 | COc1ccc(C2C(C(=O)NCCN3CCOCC3)c3ccccc3C(=O)N2C)cc1OC (stereo not given) | 3.26
25 | CC1CCN(c2nnc(N3CCC(C)CC3)c3ccccc23)CC1 | 4.58
26 | Cc1ccc(S(=O)(=O)N2CCN(C(=O)CN3CCCC3)C2)cc1 | 8.99
27 | O=C(Nc1ccc(S(=O)(=O)N2CCOCC2)cc1)c1ccc(Cl)cc1 | 3.83
28 | O=C(O)CCNc1cc2ccccc2cc1C(=O)O | -0.37
29 | CCCn1c(C(O)c2ccc3c(c2)OCO3)nc2ccccc21 (stereo not given) | 0.88
30 | CCc1ccc2c(c1)C(NC(C)=O)C(=O)N2CC (stereo not given) | 0.8
31 | O=C(c1c(F)cccc1F)N1CCN(c2cccc(C(F)(F)F)c2)CC1 | 4.98
32 | CCCn1c2ccccc2c2cc(C(=O)O)ccc21 | 2.82
33 | O=S(=O)(NCCSc1nnc(-c2ccco2)n1-c1ccccc1)c1ccccc1 | 6.44
34 | COc1ccc(Nc2ccc3c(c2)=NC2(CCCCC2)[N+]=3[O-])cc1 | 6.69
35 | Cn1c(Cn2c(=O)sc3ccccc32)nnc1SCC(=O)NCc1ccccc1Cl | 3.96
36 | O=C(Nc1cccnc1)c1ccccc1F | 2.95
37 | CCOc1ccc2nc(N3CCC(C(=O)Nc4nnc(CC)s4)CC3)sc2c1 | 6.98
38 | O=C1N(O)C2(C=CCCC2)/C(=N\O)C12CCCCC2 (stereo not given) | 1.27
39 | O=C1CCCC2=C1C1(O)C(=O)c3ccccc3C1(O)O2 (stereo not given) | 1.91
40 | CC1CCC(NC(=O)c2cc3c(=O)n(C)c4ccccc4c3n2C)CC1 (stereo not given) | 4.58
